{"source": "PubChem BioAssay (EPA / NIEHS)", "note": "Where a structure was tested more than once in an assay, its records may differ in their call. Active and inactive are the calls of the source. Rule for the calls: active = hit-call score of the fitted dose curve at least 0.9, where 1 is the maximum; inactive = score below 0.9."}
{"read-out": "Vascular endothelial growth factor receptor 2 (Homo sapiens) (UniProt P35968)", "assay": "BSK_4H_VEGFRII: BioMAP Diversity Plus: 4H Assay for Vascular endothelial growth factor receptor 2 (VEGFR2) Biomarker Activity (AID 2283031)", "details": "primary human endothelial cells (HUVEC); actives raise or lower the signal", "method": "BSK_4H is a cell-based, multiplexed-readout assay that uses umbilical vein endothelium, a human vascular primary cell, with measurements taken at 24 hours after chemical dosing in a 96-well plate.BSK_4H_VEGFRII is an assay component measured in the BSK_4H assay. It measures VEGFRII antibody related to regulation of gene expression using ELISA technology.Data from the assay component BSK_4H_VEGFRII was analyzed into 1 assay endpoint. This assay endpoint, BSK_4H_VEGFRII, was analyzed with bidirectional fitting relative to DMSO as the negative control and baseline of activity. Using a type of binding reporter, gain or loss-of-signal activity can be used to understand changes in the signaling as they relate to the gene KDR. Furthermore, this assay endpoint can be referred to as a primary readout, because this assay has produced multiple assay endpoints where this one serves a signaling function. To generalize the intended target to other relatable targets, this assay endpoint is annotated to the kinase intended target family, where the subfamily is receptor tyrosine kinase.\nThe levels of cell surface (or secreted, indicated by the prefix \"s\") biomarker endpoints were measured by ELISA. Overt cytotoxicity to cells in confluent adherent cultures (all systems other than the BT system) was assessed by measuring total protein levels using sulforhodamine B (SRB) staining in parallel cultures at the time of biomarker measurements, indicated as SRB endpoints. For proliferation assays for adherent cell types, individual cell types are cultured at sub-confluence and relative cell numbers quantified by SRB staining at time points optimized for each system (48 h: 3C and CASM3C systems; 72 h: BT and HDF3CGF systems; 96 h: SAg system). SRB was performed by staining cells with 0.1% SRB after fixation with 10% TCA and reading wells at 560 nm.Viability and proliferation of PBMC (T cells) was quantified by Alamar Blue reduction for the SAg and BT systems. For PBMC viability (referred to as PBMC Cytotoxicity within the assay endpoint names), cells were plated (75,000/well in a 96-well plate) and then chemical samples added for 1 h before addition of activators, SEB and TSST-1 (20 ng/mL final concentration each). Cells were incubated for 90 h. Then, Alamar Blue (20 uL/well) (Invitrogen, Cat DAL1100) was added for 6 h, and the plates were read with a fluorescence microplate reader at 546/580 nm (excitation/emission). For PBMC proliferation, cells were plated and activated as above but incubated for only 16 h prior to addition of Alamar Blue. Plates were read after 6 h."}
{"smiles": "CCCCNc1ccc(NCCCC)c2c1C(=O)c1ccccc1C2=O", "outcome": "inactive"}
{"smiles": "Nc1ccc(N)c(Cl)c1", "outcome": "inactive", "AC50": "10.2 µM (active)"}
{"smiles": "CCO[Si](C)(OCC)OCC", "outcome": "inactive"}
{"smiles": "C=CC=CC=CCCCCC", "outcome": "inactive"}
{"smiles": "c1ccc(-c2ccccn2)nc1", "outcome": "inactive"}
{"smiles": "C=CCOc1c(Br)cc(Br)cc1Br", "outcome": "inactive"}
{"smiles": "C/C=C\\C/C=C/CCCCCCCCOC(C)=O", "outcome": "inactive"}
{"smiles": "CCOC(=O)c1ccccc1C(=C1C=C(Br)C(=O)C(Br)=C1)c1cc(Br)c(O)c(Br)c1", "outcome": "inactive"}
{"smiles": "COc1ccc2nc(N)sc2c1", "outcome": "inactive"}
{"smiles": "CC1OC1C1CCC2(C)OC2C1", "note": "(stereo unspecified)", "outcome": "inactive"}
{"smiles": "CCCCC(CC)COCC1CO1", "note": "(stereo unspecified)", "outcome": "inactive"}
{"smiles": "O=C1CCCN1CCO", "outcome": "inactive"}
{"smiles": "COCc1c(C(C)C)nc(C(C)C)c(/C=C/[C@@H](O)C[C@@H](O)CC(=O)O)c1-c1ccc(F)cc1", "outcome": "inactive"}
{"smiles": "CCOc1nc(F)cc2nc(S(=O)(=O)Nc3c(Cl)cccc3C(=O)OC)nn12", "outcome": "inactive"}
{"smiles": "O=C(Cl)c1cc(C(=O)Cl)cc(C(=O)Cl)c1", "outcome": "inactive"}
{"smiles": "O=C(c1ccc(O)cc1)c1ccc(O)cc1O", "outcome": "inactive"}
{"smiles": "CO[Si](OC)(OC)c1ccccc1", "outcome": "inactive"}
{"smiles": "O=Nc1ccc(O)cc1", "outcome": "inactive"}
{"smiles": "c1ccc2c(c1)ccc1ncccc12", "outcome": "inactive"}
{"smiles": "CCO[Si](CCCN=C=O)(OCC)OCC", "outcome": "inactive"}
{"smiles": "C=CC(=O)OCC(Br)CBr", "note": "(stereo unspecified)", "AC50": "37 µM (active)"}
{"smiles": "c1ccc2c(c1)ccc1cc3c(ccc4ccccc43)cc12", "outcome": "inactive"}
{"smiles": "O=C(Nc1ccccc1SSc1ccccc1NC(=O)c1ccccc1)c1ccccc1", "outcome": "inactive"}
{"smiles": "CCCCCCCCc1ccc(Nc2ccc(CCCCCCCC)cc2)cc1", "outcome": "inactive"}
{"smiles": "CCCCC(CC)COC(=O)c1ccccc1O", "note": "(stereo unspecified)", "AC50": "18.8 µM (active)"}
{"smiles": "S=C(NC1CCCCC1)NC1CCCCC1", "outcome": "inactive"}
{"smiles": "CC(C)(c1cc(Br)c(OCCO)c(Br)c1)c1cc(Br)c(OCCO)c(Br)c1", "AC50": "9.45 µM (active)"}
{"smiles": "C=CCOCC(O)CCl", "note": "(stereo unspecified)", "outcome": "inactive"}
{"smiles": "CC(C)C(=O)C(C)C", "outcome": "inactive"}
{"smiles": "O=c1c2ccccc2oc2ccccc12", "outcome": "inactive"}
{"smiles": "CN1C(=O)N(C)C(O)C1O", "note": "(stereo unspecified)", "outcome": "inactive"}
{"smiles": "C=C[Si](OC(C)=O)(OC(C)=O)OC(C)=O", "outcome": "inactive"}
{"smiles": "N#[N+]c1ccc2c(S(=O)(=O)[O-])cccc2c1O", "outcome": "inactive"}
{"smiles": "CCCCC/C=C\\C/C=C\\CCCCCCCC(=O)OC", "outcome": "inactive"}
{"smiles": "C#CC1(O)CC[C@H]2[C@@H]3CCC4=CCCC[C@@H]4[C@H]3CC[C@@]21C", "note": "(stereo partly specified)", "outcome": "inactive"}
